Screens (PubChem)
In the library only some 19% were active in any assay of this set; here they are far more common.
TDP1 cell noCPT: qHTS for Inhibitors of human tyrosyl-DNA phosphodiesterase 1 (TDP1): qHTS in cells in absence of CPT; Potency, µM (series often up to 46.2 µM), for inactives: at the top dose activity change, negative = growth inhibition, actives largely listed as inhibitors; hit rate 15% among 420,000; DT40 Tdp1-/- hTDP1 cells, no CPT, ATP luminescence, 48 h; further: potency means the concentration at half of the fitted maximal effect; nearly all actives have a fitted effect of over 55% in size
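Growth kinetics read by CellTiter-Glo luminescence after ≥48 hr at 37 °C. Cells: DT40 Tdp1-/- stably carrying human TDP1, 400 per well, compound exposure in the absence of CPT (DMSO vehicle).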
HT1080 IDH1KD tx: qHTS for induction of synthetic lethality in tumor cells producing 2HG: qHTS for the HT-1080-IDH1KD cell line; HT-1080 IDH1 knockdown viability, ATP luminescence, 48 h; Potency, µM (highest dose often 46.1 µM), without a hit: at the top dose activity, negative = toxicity, actives largely listed as cytotoxic; hit rate 2% among 360,000; AID 686971, 2013;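 further: potency means the concentration at half of the fitted maximal effect; 0% = DMSO wells and -100% = cell-free medium wells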
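Assay cells: HT-1080 with IDH1 knockdown, 750 per well, RPMI/5% FBS. Exposure: 48 h at 37 °C following 2 h pre-incubation. Read: CellTiter-Glo luminescence; fitted concentration-response, curve class assigned.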
DT40 TDP1 CPT: qHTS for Inhibitors of human tyrosyl-DNA phosphodiesterase 1 (TDP1): qHTS in cells in presence of CPT; chicken DT40 Tdp1-/-;hTDP1 cells + 20 nM CPT, ATP luminescence, 48 h; Potency, µM (highest dose often 46.2 µM), for the others: top-dose activity change, negative = growth inhibition, actives largely listed as inhibitors; hit rate 12% among 420,000; further: potency means the concentration at half of the fitted maximal effect; nearly all actives have a fitted effect of over 55% in size
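Chicken DT40 Tdp1-/- cells complemented with human TDP1, 400 cells/well, exposed to compounds plus 20 nM camptothecin for at least 48 h at 37 C; viability read as ATP content by CellTiter-Glo luminescence.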
IL1B secr inh: qHTS for Inhibitors of Inflammasome Signaling: IL-1-beta AlphaLISA Primary Screen; THP-1 LPS/ATP IL-1B secretion, AlphaLISA, 16 h; hits give low values; activity change, % at 57.5 µM; hit rate 4.7% among 360,000; AID 743279, 2014; in the data active means activity change below about -50%; inconclusive means mostly about -30% to -49%
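Secreted IL-1B measured by AlphaLISA bead assay after 16 h compound exposure of THP-1 cells; compounds (final up to 57.5 uM) added 1 h before LPS (250 ng/mL) and ATP (1.25 mM) stimulation; lower signal means less secretion.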
uPA surface inh: qHTS for Inhibitors of Cell Surface uPA Generation | AID 540303, 2011 | hit rate 0.31% among 330,000 | cell surface uPA generation assay, qHTS | Potency, µM (highest dose often 38.3 µM), for the others: top-dose activity change, negative = inhibition, hits mostly inhibitors; active means well fitted inhibition curve with a large enough effect; inconclusive means small, poorly fitted or top-dose-only effect; inactive means no such curve, though single readings can be large or run the other way; tested in mouse RAW 264.7 cells; further: potency means the concentration at half of the fitted maximal effect; nearly all actives have a fitted effect of over 55% in size
HT1080-NT tox: qHTS for induction of synthetic lethality in tumor cells producing 2HG: qHTS for the HT-1080-NT fibrosarcoma cell line. HT-1080-NT fibrosarcoma viability, CellTiter-Glo ATP luminescence, 48 h. Potency, µM (highest dose often 46.1 µM), for inactives: at the highest dose activity, negative = less viability, hits mostly cytotoxic. hit rate 1.6% among 360,000. AID 686970, 2013;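 further: NT is the 2HG producing partner of a matched IDH1 knockdown line; potency means the concentration at half of the fitted maximal effect; 0% = DMSO-treated cells and -100% = media-only wells without cells; nearly all actives have a fitted effect of over 55% in size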
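Fibrosarcoma NT cells, 750 per well in 5% FBS RPMI, were exposed to compound for 48 hours. Viability: CellTiter-Glo luminescence.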
The depositor's hits bear a star; u = inconclusive; x = no result shown; ! = not confirmed by another sample; [ ] = remark or other dose. Unless noted, the call rests on the fitted dose curve; in most records, active means well fitted curve in the direction sought with a large enough effect; inconclusive means small, poorly fitted or top-dose-only effect, or another doubt; inactive means no such curve, though single readings can be large; an effect the other way counts as inactive or inconclusive. Unless noted, on the % scale 0 is the no-effect control and ±100 the full control effect.

SMILES	TDP1 cell noCPT	HT1080 IDH1KD tx	DT40 TDP1 CPT	IL1B secr inh	uPA surface inh	HT1080-NT tox
O=C1NC[C@H](CCCCN2C[C@H](Cc3ccccc3)N(CCc3ccc(O)cc3)C(=O)C2=O)N(CC2CCCCC2)C1=O	u	14%	-5%	-19	x	25%
CCCNC(=O)C1(C)CCCN(C(=O)c2cccc(C#N)c2)C1 (stereo not drawn)	-7%	19%	4%	9	x	18%
O=C(O)CC1(CC(=O)NCc2cc(F)cc3c2OCOC3)CCCCC1	14%	21%	18%	11	2%	12%
COc1ccc(CNC(=O)c2ccc3nc(-c4ccc(F)cc4)c(-c4ccc(F)cc4)nc3c2)cc1	-27%	x	-20%	x	x	x
CN(C(=O)CSC1=Nc2ccccc2C2=NC(c3ccccc3)C(=O)N12)C1CCCCC1 (stereo not drawn)	u	-13%	21µM*	7	-5%	-8%
O=C(COC(=O)/C=C/C(=O)N1CCN(c2ccccc2)CC1)NCc1ccc(F)cc1	-19%	8%	-3%	-15	-9%	3%
Oc1ccc(Br)cc1C=Nc1ccc(Cl)cc1	19%	-6%	-7%	0	-5%	0%
CC(=O)Nc1ccc(N2CCN(Cc3ccccc3F)CC2)cc1	-16%	-6%	-10%	-5	x	-13%
Nc1ncnc2c(C3OC(CO)C(O)C3O)c[nH]c12 (stereo not drawn)	0.15µM*	0.15µM*	0.16µM*	-104*	-11%	0.23µM*
Nc1cc(Cl)ccc1C(=O)OCC(=O)NCC1CCCO1 (stereo not drawn)	-16%	26%	1%	12	-2%	19%
COC(=O)c1c(C)[nH]c(C(=O)OCC(=O)c2c(N)n(CC(C)C)c(=O)n(C)c2=O)c1C	15µM*	-13%	u	u	0%	-17%
O=C1c2ccccc2CN1Cc1ccccc1	-7%	5%	-2%	-9	-5%	-5%
O=C(COc1ccc(Cl)cc1Cl)Nc1cccc2cccnc12	-17%	x	-25%	x	x	x
COc1ccc(CCNC(=O)c2cc3c(=O)n4ccccc4nc3n(CC3CCCO3)c2=N)cc1OC (stereo not drawn)	u	6%	21µM*	-14	-2%	4%
CCN1CCN(c2ncnc3c2c(-c2ccccc2)cn3-c2ccc(F)cc2)CC1	u	12%	u	-15	0%	-3%
O=S(=O)(c1cccc(F)c1)N1CCC(c2nc3ccccc3s2)CC1	9%	x	9%	x	x	x
COc1ccc(NC(=O)CCNS(=O)(=O)c2cccc3nsnc23)c(OC)c1	-11%	4%	10%	-4	-2%	1%
CCc1c(C(=O)N/N=C/c2cccs2)nnn1-c1nonc1N	u	2%	9%	0	11%	-1%
COc1ccccc1S(=O)(=O)N(C)C[C@H]1Oc2cc(C#CCC3CCCC3)ccc2S(=O)(=O)N([C@H](C)CO)C[C@H]1C	8.2µM*	-30%	13µM*	-9	x	-29%
Cc1ccc(S(=O)(=O)NCC2(c3ccccc3)CCN(C)CC2)cc1	12%	-23%	-12%	-66*	-13%	-2%
Cc1ccc(NCc2ccccc2O)cc1C	-28%	-9%	u	-16	4%	-16%
O=C(N/N=C/c1ccc(OC(=O)c2ccccc2)cc1)c1cccc(O)c1	16µM*	0%	u	-8	-2%	-16%
O=S1(=O)CC(N2CC=CC2)CN1Cc1cn(Cc2ccc(Cl)cc2)nn1 (stereo not drawn)	-20%	5%	-5%	-17	x	4%
Cc1nn(-c2ccccc2)c2c1C(O)CC(C)(C)C2 (stereo not drawn)	3%	-3%	5%	-22	-2%	-2%
CCOC(=O)c1cnn(-c2cccc(F)c2)c1C1CCNCC1	-8%	x	-28%	x	x	x
SMILES	TDP1 cell noCPT	HT1080 IDH1KD tx	DT40 TDP1 CPT	IL1B secr inh	uPA surface inh	HT1080-NT tox
Cc1ccc(-c2csc(N3CCN(c4cc5c(cc4Cl)nc(-c4ccncc4)n5CCN4CCCCC4)CC3)n2)cc1	u	-14%	u	-59*	4%	u
COc1ccc(NS(=O)(=O)c2ccc(C(=O)N3CCN(Cc4ccccc4)CC3)cc2)cc1	u	-11%	12µM*	-3	-29%	-12%
CCCCOc1ccc(/C=C/C2=CC(C)(C)NC(=S)N2)cc1OCC	13µM*	u	u	u	-1%	-26%
COc1ccc(CNc2ccc(N3CCN(C(C)=O)CC3)cc2)cc1OC	x	x	x	x	-7%	x
O=C(COc1cccc2ccccc12)NNC(=O)c1cnccn1	16µM*	-2%	u	15	-8%	5%
CCC(=O)OCCNc1cc(Sc2nc3ccccc3[nH]2)c2nonc2c1[N+](=O)[O-]	2.9µM*	u	2.3µM*	-101*	-7%	u
Clc1c2c(nc3ccccc13)CCC2	2%	1%	-23%	-10	9%	5%
CC(=O)Nc1ccc(S(=O)(=O)NC2=NCN(C(C)C)CN2)cc1	-14%	x	-23%	x	x	x
c1ccc(SC23CCCCN(CCC2)[C@]32CO2)cc1 (stereo partly drawn)	-22%	-1%	-19%	-14	x	2%
O=C(Cn1cc(C(F)(F)F)ccc1=O)NC1CCCC1	-5%	0%	15%	3	-1%	10%
COc1ccc(OC)c(CCNC(=O)c2cc3c(s2)-c2c(C)cccc2OC3)c1	7.3µM*	x	12µM*	x	x	x
CC(C)(C)OC(=O)N[C@H](C(=O)OC(C)(C)C)c1ccc2ccccc2c1	-27%	5%	8.2µM*	6	7%	-1%
COC(=O)[C@]12CCCCC=C1N(Cc1ccc(Cl)cc1Cl)C(=O)[C@H](CC(=O)N1CCCCC1)C2	18µM*	u	u	-28	x	u
O=C1OC2(CCCCC2)OC(=O)C1=CNc1ccc2c(c1)OCO2	-15%	11%	-23%	7	x	-14%
COc1cc(C2C(C(=O)Nc3ccc(C)cc3C)=C(C)Nc3nc4ccccc4n32)cc(OC)c1OC (stereo not drawn)	-9%	x	-12%	x	x	x
O=c1[nH]cnc2c1ncn2[C@H]1CC[C@@H](CO)O1	12µM*!	14%	9.2µM*!	0	7%	30%
Cc1oc2ncnc(N3CCCCC3)c2c1C(=O)NCC1CCN(Cc2ccccc2F)CC1	2%	x	-25%	x	x	x
